In PubChem BioAssay AID1745847 (National Center for Advancing Translational Sciences (NCATS), 2022):
About 670 (32%) of roughly 2,100 compounds were called active. Not shown: some 50% with an inconclusive outcome. Calls come from the whole dose curve; as a rule, active = well fitted inhibition curve with a large enough effect; inconclusive = small, poorly fitted or top-dose-only effect; inactive = no such curve, though single readings can be large or run the other way. This is one part of the list.

Experiment: CMV-Luciferase Counterscreen for Inhibitors of ATXN expression; note: nearly all actives have a fitted effect of over 55% in size
Conditions: HEK-293 CMV-luciferase reporter, luminescence, 24 h; series mostly up to 57.5 µM; activity change, negative = inhibition: at the top concentration
From the text: PI: Daniel Scoles Ph.D. University of Utah School of Medicine, Salt Lake City, Utah MLPCN Grant: NS073009 Spinocerebellar ataxia type 2 (SCA2) is a multisystem neurodegenerative disease caused by a dominantly acting mutation leading to expansion of a polyQ domain in the ataxin-2 protein (ATXN2). SCA2 patients develop progressive ataxia and later lose function in other neuronal systems. Prominent parkinsonian signs develop in some patients. Like many neurodegenerative disorders, no symptomatic or disease-modifying treatments are known. The primary objective of the proposed research is to identify compounds inhibiting ATXN2 expression and to test them for efficacy in SCA2 mouse models. We have developed a cell-based assay paired with an in vivo mouse model using identical luciferase expression constructs. This approach takes advantage of an ATXN2-luciferase transgene, with the luciferase gene flanked by the upstream and downstream portions of the ATXN2 gene. Here we describe a 5-7 dose quantitative high thoroughput screen (qHTS) for compounds lowering ATXN2 expression. We screened the NIH Molecular Libraries Small Molecule Repository (MLSMR) and NCGC's mechanistically annotated (MIPE) and drug repurposing (NPC) collections of compounds for lowering expression of an ATXN2-luciferase reporter in HEK-293 cells. The assay is a multiplexed cell viability assay to ensure target reduction in the absence of cytotoxicity. Secondary qHTS assays included a CMV-luciferase reporter expressed in HEK-293 cells as well as a biochemical assay using recombinant luciferase to detect inhibitors of the reporter enzyme. Compounds that inhibit ATXN2 expression but is not cytotoxic were selected for confirmatory and secondary screens.
PROTOCOL TABLE (as described by Inglese J, Shamu CE and Guy RK. 2007) SEQUENCE No. (e.g., 1, 2, 3, etc.); PARAMETER (e.g., Cells, Incubation, Reagent, etc.); VALUE; DESCRIPTION. 1; Cells; 4 uL; white, solid bottom, 1536-well Greiner assay plate. 2; Incubation; 2 hr; 37 degree C in 5% humidified CO2. 3; Compounds; 23 nL; Kalypsis pintool (Wako USA) equipped with a 1536-well pin head. 4; Incubation; 24 hr; 37 degree C in 5% humidfified CO2. 5; Reagent; 1 uL; Gly-Phe-7-Amino-4-trifluoromethylcoumarin. 6; Incubation; 30 min; 37 degree C in 5% humidfified CO2. 7; Detection; Fluorescence; Viewlux plate reader (PerkinElmer). 8; Reagent; 3 uL; SteadyGlo luciferase solution (Promega). 9; Incubation; 5 min; room temperature. 10; Detection; Luminescence; ViewLux plate reader (PerkinElmer). NOTES (numbers refer to Sequence numbers above) 1. HEK-293 cells expressing CMV-luciferase reporter (designated as SC cells) were suspended in phenol-red free DMEM and dispensed in assay plates using a Multidrop Combi dispenser (Thermo Fisher Scientific). 2. Assay plates were incubated. Evaporation was prevented by covering assay plates with metal lids containing holes to allow gas diffusion. 3. Compounds were added in a dose response manner with the final concentrations of 57, 11.4, 2.28, 0.46, 0.091, 0.018, 0.0037 uM. Vehicle-only plates, with DMSO being pin-transferred to columns 5-48, were inserted uniformly at the beginning and the end of each library to monitor and record any shifts in assay performance. 5. 125 uM Gly-Phe-7-Amino-4-trifluoromethylcoumarin (MP Biomedicals) working concentration was used at a final concentration of 25 uM. 7. To assess cell viability; the assay plates were read using the ViewLux high-throughput CCD imager (PerkinElmer), wherein single end-point fluorescence measurement was acquired (excitation 405/10; emission 540/25 nm). 8. Detection reagent SteadyGlo Luciferase (Promega) was added to the assay plate. 10. Luminescence is then measured on the ViewLux imager equipped with a clear emission filter using a 2 sec exposure. […]
% is set by controls: 0 for no effect and ±100 for the full control effect; potency is the fitted concentration of half-maximal effect.

Row | SMILES | Potency | activity change, negative = inhibition
1 | CCC(=O)OCCNc1cc(Sc2nc3ccccc3[nH]2)c2nonc2c1[N+](=O)[O-] | – | -17% [at 11.4 µM] (inactive)
2 | CCN(CC)c1ccc(/C=N/NC(=O)Cc2cccs2)c(O)c1 | 2.82 µM (active) | –
3 | COc1cccc(/C=N/NC(=O)c2cc(-c3ccccn3)nc3ccccc23)c1O | 2.82 µM (active) | –
4 | O=C(/C=C/c1ccccc1)NC(=S)NNC(=O)c1cnccn1 | 8.91 µM (active) | –
5 | COc1cc(/C=N/Nc2snc(SC)c2C#N)cc(OC)c1OC | – | 1.9% (inactive)
6 | COc1cc(/C=C/C(O)=C/C(=O)/C=C/c2ccc(O)cc2)ccc1O | – | -3.01% [at 11.4 µM] (inactive)
7 | Cc1cc(N2CCN(C)CC2)ccc1NC(=O)c1ccc(-c2ccc(Cl)cc2)o1 | – | -27.1% (inactive)
8 | Cn1cc(/C=C/c2cc[n+](C)cc2)c2cc(F)ccc21 | 11.2 µM (active) | –
9 | CCCC(=O)NC(c1ccccc1)c1ccc2cccnc2c1O (configuration not stated) | 2.24 µM (active) | –
10 | CCOC(=O)c1cnc(-n2nc(C)cc2C)nc1NC1CCCC1 | 1.78 µM (active) | –
11 | CCC1(c2ccccc2)ON(c2c(Br)cccc2Br)C1=O (configuration not stated) | 17.8 µM (active) | –
12 | COc1ccc(OCc2cccc(C(=O)Nn3cc([N+](=O)[O-])cn3)c2)cc1 | 0.398 µM (active) | –
13 | Cc1c(CC(=O)NCCCC(=O)O)c(=O)oc2cc3c(cc12)CCC(C)(C)O3 | 11.2 µM (active) | –
14 | CCCOCc1ccc(O)c2ncccc12 | 20 µM (active) | –
15 | Cc1ccc(C)c(OCCCC(=O)Nc2nccs2)c1 | – | 6.11% (inactive)
16 | Cc1ccc(C(=O)N(C)CC(=O)Nc2ccc(Cl)c(C(F)(F)F)c2)cc1S(=O)(=O)N1CCCCC1 | 25.1 µM (active) | –
17 | Cc1ccc2c(c1)-c1c(cnn1CC(=O)N1CCCN(Cc3ccccc3F)C1)CO2 | – | -25.8% [at 11.4 µM] (inactive)
18 | COc1ccc2nc(C)cc(SCC(=O)N/N=C/c3ccc(O)cc3O)c2c1 | 11.2 µM (active) | –
19 | Nc1nc(NCCCN2CCOCC2)nc(Nc2ccccc2F)c1[N+](=O)[O-] | – | -23.9% (inactive)

Row | SMILES | Potency | activity change, negative = inhibition
20 | O=C(/C=C\c1ccccc1)NCC(=O)N/N=C/c1ccc(O)cc1O | 25.1 µM (active) | –
21 | COc1ccc(-c2n(CC(=O)OC3CC(C)CCC3C(C)C)c3ccccc3[n+]2C)cc1 (configuration not stated) | 3.16 µM (active) | –
22 | CCN(CC)S(=O)(=O)c1cccc(C(=O)N/N=C(\C)c2ccc(O)cc2O)c1 | 4.47 µM (active) | –
23 | CCn1cc(C(=O)NCc2ccccc2)c(=O)c2cc(F)c(N3CCN(C(=O)c4ccco4)CC3)cc21 | 25.1 µM (active) | –
24 | COc1ccccc1N1CCN(Cc2ccc(O)c3ncccc23)CC1 | 0.891 µM (active) | –
25 | COc1ccc(CNC(=O)CSc2nc(-c3ccccc3)cc(-c3cccs3)c2C#N)cc1 | – | 16% [at 11.4 µM] (inactive)
26 | CCCCNCCCOc1cccc(Cl)c1Cl | – | -18.4% (inactive)
27 | CC(=O)NC(c1ccc(C(C)C)cc1)c1ccc2cccnc2c1O (configuration not stated) | 1.26 µM (active) | –
28 | O=C(NCCc1csc(-c2cccnc2)n1)c1cccc(Cl)c1 | – | -26.6% (inactive)
29 | COc1cc(C#Cc2c(-c3cncn3C)n(C)c3ccc(-c4ccc(CN5CCOCC5)cc4)cc23)cc(OC)c1 | – | -6.42% [at 11.4 µM] (inactive)
30 | CCCCC(=O)NC(c1ccc(N(CC)CC)cc1)c1ccc2cccnc2c1O (configuration not stated) | 0.282 µM (active) | –
31 | CC(=O)NC(c1cc(Cl)c2cccnc2c1O)C(C)C (configuration not stated) | 0.794 µM (active) | –
32 | C=CCOC(=O)C1=C(C)NC(SCC)=C(C#N)C1c1ccc(Cl)cc1 (configuration not stated) | 20 µM (active) | –
33 | CN(C)c1ccc(Cc2cc3c(O)ccc(O)c3cc(Cc3ccc(N(C)C)cc3)c2=O)cc1 | – | -9.62% [at 11.4 µM] (inactive)
34 | CC[C@H]1CN2CCc3cc(OC)c(OC)cc3[C@@H]2C[C@@H]1C[C@H]1NCCc2cc(OC)c(OC)cc21 | 0.0794 µM (active) | –
35 | CCCC/C(C)=N/NC(=O)c1cn(-c2ccccc2)nc1-c1ccccc1 | – | -28.6% [at 11.4 µM] (inactive)
36 | CC(C)CC(NC(=O)c1ccc(Cl)cc1)C(=O)OCC(=O)c1ccc2c(c1)NC(=O)CO2 (configuration not stated) | 22.4 µM (active) | –
37 | OC[C@@H]1CN(Cc2ccc(-c3ccccc3)cc2)C[C@H](n2cnc3c(NC4CCC4)ncnc32)O1 | 10 µM (active) | –
38 | CC1(S(=O)(=O)O)CC(=O)c2ccccc2C1=O (configuration not stated) | 28.2 µM (active) | –

Row | SMILES | Potency | activity change, negative = inhibition
39 | O=C(N/N=C\c1c(O)ccc2ccccc12)c1ccc(S(=O)(=O)N2CCCCC2)cc1 | 1.12 µM (active) | –
40 | O=C(C1CCC(CNS(=O)(=O)c2cccc3nsnc23)CC1)N1CC=C(c2ccccc2)CC1 (configuration not stated) | 3.16 µM (active) | –
41 | O=[N+]([O-])c1ccc(O)c(/C=N/Nc2ncnc3c2cnn3-c2ccccc2)c1 | 1.58 µM (active) | –
42 | Cc1ccc(/C=C2\SC(=S)N(CCCC(=O)Nc3cc(C)on3)C2=O)cc1 | 3.55 µM (active) | –
43 | c1nc(CCO[C@H]2CCCCO2)cc2cc3c(cc12)OCO3 | 3.16 µM (active) | –
44 | COc1ccc(C(=O)Cn2c(C(=O)/C=C/c3ccccc3)nc3ccccc32)cc1 | – | 92.9% [at 11.4 µM] (inactive)
45 | Cc1cccc2sc(N(CCCN(C)C)C(=O)c3ccco3)nc12 | – | 6.04% (inactive)
46 | CC(=NNC(=O)c1ccncc1)c1ccc(O)cc1O | 11.2 µM (active) | –
47 | C(=N\NC(=Nc1ccccc1)c1ccccn1)/c1ccccn1 | – | -1.1% (inactive)
48 | CC1(C)C(C=C(Cl)Cl)C1C(=O)Nc1ccc([N+](=O)[O-])cc1 (configuration not stated) | 20 µM (active) | –
49 | CCCCC(=O)OCC(=O)C1(O)Cc2c(O)c3c(c(O)c2C(OC2CC(NC(=O)C(F)(F)F)C(O)C(C)O2)C1)C(=O)c1c(OC)cccc1C3=O (configuration not stated) | 3.16 µM (active) | –
50 | c1ccc(COc2ncnc3c2ncn3CCCN2CCN(Cc3cccc4ccccc34)CC2)cc1 | 14.1 µM (active) | –
51 | CN(C)CCCNc1nc2cc(-c3ccc(F)cc3)sc2c(=O)n1C | – | -18.5% (inactive)
52 | ClC(Cl)(Cl)c1nc2ccccc2n2nncc12 | – | -25.9% [at 11.4 µM] (inactive)
53 | Cc1ccc(C(=O)O)cc1N1C(=O)c2cccc3c([N+](=O)[O-])ccc(c23)C1=O | – | 4.18% (inactive)
54 | N#C/C(=C\Nc1ccc2cn[nH]c2c1)c1nc(-c2ccc(Cl)cc2)cs1 | – | 11% [at 11.4 µM] (inactive)
55 | Oc1ccc(Cl)c2cccnc12 | – | -22.2% (inactive)
56 | O=[N+]([O-])c1cc(CN2CCN(c3ccccc3)CC2)c(O)c2ncccc12 | 7.94 µM (active) | –
57 | C/C(=N\NC(=O)C1CCCN(S(=O)(=O)c2ccccc2)C1)c1ccccn1 (configuration not stated) | 1.41 µM (active) | –
